Compounds without any hit were thinned out: in the full panel of roughly 83,000, 20% have a hit.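 For each line, cells grew in 96-well plates with the test compound present at a single concentration for 48 hours.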 Activity calls are given as the source filed them. The calls were made as follows: active = growth percent below 10; inactive = the rest.
Experiments:
Experiment in all cases: NCI-60 one-dose screen, 48 h (100 = growth as untreated, 0 = no growth, -100 = all killed)
SK-MEL-2 melanoma = settings: 10 µM
EKVX NSCLC = settings: 10 µM unless noted
SN12C renal = settings: 10 µM unless noted
UO-31 renal = settings: 10 µM unless noted
TK-10 renal = settings: 10 µM unless noted
ACHN renal = settings: 10 µM unless noted
CCRF-CEM leukemia = settings: 10 µM unless noted
SR leukemia = settings: 10 µM unless noted
RPMI-8226 leukemia = settings: 10 µM unless noted
OVCAR-8 ovarian = settings: 10 µM unless noted
OVCAR-5 ovarian = settings: 10 µM unless noted
OVCAR-4 ovarian = settings: 10 µM unless noted
SK-OV-3 ovarian = settings: 10 µM unless noted
IGROV1 ovarian = settings: 10 µM unless noted
OVCAR-3 ovarian = settings: 10 µM unless noted
HS 578T breast = settings: 10 µM
NCI/ADR-RES ovarian = settings: 10 µM unless noted
CAKI-1 renal = settings: 10 µM unless noted
MOLT-4 leukemia = settings: 10 µM unless noted
A498 renal = settings: 10 µM unless noted

Measured: growth

CC(N)C(Cc1ccc(Cl)cc1)c1ccc(Cl)cc1 (configuration not stated)
inactive: EKVX NSCLC 83.7% | SN12C renal 87% | UO-31 renal 55.8% | TK-10 renal 45.5% | ACHN renal 80.5% | CCRF-CEM leukemia 65.6% | RPMI-8226 leukemia 25.3% | OVCAR-8 ovarian 71.5% | OVCAR-5 ovarian 77.9% | OVCAR-4 ovarian 71.7% | SK-OV-3 ovarian 81.9% | IGROV1 ovarian 77.8% | OVCAR-3 ovarian 87.2% | HS 578T breast 71.6% | NCI/ADR-RES ovarian 87.5%
active: SK-MEL-2 melanoma -58% | SR leukemia -9.14%

COc1cc2c(cc1OCCCCCN1CCN(c3ncnc4ccccc34)CC1)N=CC1CCCN1C2=O (configuration not stated)
inactive: OVCAR-5 ovarian 23.8% | SK-OV-3 ovarian 19.5% | NCI/ADR-RES ovarian 12.8%
active: SK-MEL-2 melanoma 1.29% | EKVX NSCLC -41.5% | SN12C renal 1.92% | TK-10 renal -21.4% | ACHN renal 1.61% | CAKI-1 renal -18.1% | CCRF-CEM leukemia -37.2% | MOLT-4 leukemia 0.399% | SR leukemia 0.841% | RPMI-8226 leukemia -35.6% | OVCAR-8 ovarian 1.28% | OVCAR-4 ovarian -3.06% | IGROV1 ovarian -38.4% | OVCAR-3 ovarian 1.46%

CCOC(=O)Sc1ncnc2nc[nH]c12
active: MOLT-4 leukemia 4.03% | SR leukemia 9.18%
inactive: SK-MEL-2 melanoma 27.9% | EKVX NSCLC 97.9% | SN12C renal 82.4% | UO-31 renal 41% | TK-10 renal 23.2% | ACHN renal 70% | A498 renal 84% | CCRF-CEM leukemia 13.5% | OVCAR-8 ovarian 18.5% | OVCAR-5 ovarian 47.2% | OVCAR-4 ovarian 35.1% | SK-OV-3 ovarian 23.9% | IGROV1 ovarian 45.1% | OVCAR-3 ovarian 26.4% | HS 578T breast 76.2% | NCI/ADR-RES ovarian 37%

CCCC(=O)OCC1OC(n2cnc3c(=S)nc(N)[nH]c32)C(OC(=O)CCC)C1OC(=O)CCC (configuration not stated)
active: A498 renal -2.02% | MOLT-4 leukemia 0.324% | SR leukemia 6.99% | OVCAR-8 ovarian 6.16% | SK-OV-3 ovarian 5.91% | OVCAR-3 ovarian 6.47%
inactive: SK-MEL-2 melanoma 15% | EKVX NSCLC 42.4% | SN12C renal 42.8% | UO-31 renal 43.3% | TK-10 renal 23.5% | ACHN renal 39.7% | OVCAR-5 ovarian 38.4% | OVCAR-4 ovarian 20.6% | IGROV1 ovarian 51% | HS 578T breast 29.9% | NCI/ADR-RES ovarian 40.2%

N#Cc1c(NC(=O)c2cccs2)[n+]([O-])c2ccc(F)cc2[n+]1[O-]
inactive: SK-MEL-2 melanoma 92.9% | EKVX NSCLC 86.4% | SN12C renal 98.3% | TK-10 renal 117% | ACHN renal 89% | CAKI-1 renal 90.7% | CCRF-CEM leukemia 77.7% | MOLT-4 leukemia 90.2% | SR leukemia 77% | RPMI-8226 leukemia 93.2% | OVCAR-8 ovarian 95.6% | OVCAR-5 ovarian 108% | OVCAR-4 ovarian 85.7% | SK-OV-3 ovarian 82.6% | IGROV1 ovarian 68.9% | OVCAR-3 ovarian 98.3% | NCI/ADR-RES ovarian 111%

CC(C)C1CCC(C)C(C2(C#N)C(N)=NC(N)=C2C#N)C1=O (configuration not stated)
inactive: SK-MEL-2 melanoma 109% | EKVX NSCLC 94.4% | SN12C renal 100% | UO-31 renal 80.2% | TK-10 renal 115% | ACHN renal 107% | A498 renal 105% | CCRF-CEM leukemia 103% | SR leukemia 102% | RPMI-8226 leukemia 89% | OVCAR-8 ovarian 106% | OVCAR-5 ovarian 103% | OVCAR-4 ovarian 90.8% | IGROV1 ovarian 94.4% | OVCAR-3 ovarian 98% | NCI/ADR-RES ovarian 97.1%

Cc1ccccc1Nc1nc2nonc2nc1Nc1cccc(C)c1C
inactive: SK-MEL-2 melanoma 24.9% | EKVX NSCLC 27.2% | SN12C renal 44.3% | UO-31 renal 51.4% | TK-10 renal 56.4% | ACHN renal 52.6% | CCRF-CEM leukemia 50.6% | MOLT-4 leukemia 53.5% | SR leukemia 66.8% | RPMI-8226 leukemia 24.4% | OVCAR-8 ovarian 54.3% | OVCAR-5 ovarian 98.9% | OVCAR-4 ovarian 30.3% | SK-OV-3 ovarian 56.6% | IGROV1 ovarian 74% | OVCAR-3 ovarian 35.8% | HS 578T breast 72.6% | NCI/ADR-RES ovarian 56.5%

CCc1ccc(/C=C/c2ccc(O)c3ncccc23)[n+](C)c1
active: MOLT-4 leukemia 7.81% | SR leukemia 7.25% | OVCAR-8 ovarian -12.1% | OVCAR-3 ovarian -11.4%
inactive: SK-MEL-2 melanoma 78.4% | EKVX NSCLC 47% | SN12C renal 31.4% | UO-31 renal 27.1% | TK-10 renal 85.5% | ACHN renal 89.3% | A498 renal 29.6% | CCRF-CEM leukemia 22.8% | OVCAR-5 ovarian 40.9% | OVCAR-4 ovarian 35.9% | SK-OV-3 ovarian 76.7% | IGROV1 ovarian 33.4% | HS 578T breast 23.1% | NCI/ADR-RES ovarian 73.4%

C=C1C[C@H](O)[C@H](Br)C(C)(C)[C@@]12CCC(C)=C(Cl)C2
active: SK-MEL-2 melanoma 6.3% | MOLT-4 leukemia -8.16% | SR leukemia 5.02% | RPMI-8226 leukemia -18.2%
inactive: EKVX NSCLC 13.5% | SN12C renal 22.6% | UO-31 renal 37.1% | TK-10 renal 31% | ACHN renal 24.2% | CCRF-CEM leukemia 21.6% | OVCAR-8 ovarian 29% | OVCAR-5 ovarian 43.3% | OVCAR-4 ovarian 27.3% | SK-OV-3 ovarian 12.1% | IGROV1 ovarian 40.1% | OVCAR-3 ovarian 35.2% | NCI/ADR-RES ovarian 22.1%

Cc1ccc2oc(=O)cc(-c3cc(-c4cc5ccccc5oc4=O)nc(N)c3C#N)c2c1
active: OVCAR-4 ovarian 8.25%
inactive: SK-MEL-2 melanoma 87.2% | EKVX NSCLC 79% | SN12C renal 68.2% | UO-31 renal 48.5% | TK-10 renal 71.9% | ACHN renal 41.6% | A498 renal 80.1% | CCRF-CEM leukemia 93.7% | SR leukemia 74.3% | RPMI-8226 leukemia 72.9% | OVCAR-8 ovarian 61.1% | OVCAR-5 ovarian 101% | SK-OV-3 ovarian 78.8% | IGROV1 ovarian 81.6% | OVCAR-3 ovarian 77.1% | NCI/ADR-RES ovarian 80.4%

CCc1ccc(C2=C(O)C(=O)C(c3ccc(CC)cc3)=C(O)C2=O)cc1
active: SK-MEL-2 melanoma -44.4% | EKVX NSCLC -15% | SN12C renal -6.25% | UO-31 renal 0.57% | TK-10 renal 5.31% | ACHN renal -9.41% | A498 renal -31% | MOLT-4 leukemia -6.88% | SR leukemia -18.5% | OVCAR-8 ovarian -59% | OVCAR-5 ovarian -0.569% | OVCAR-4 ovarian -0.208% | SK-OV-3 ovarian -9.04% | IGROV1 ovarian -36.3% | OVCAR-3 ovarian -47.2% | HS 578T breast -21.6% | NCI/ADR-RES ovarian -18.5%

CC1(O)CCC2CC3OC3(C)CCC3OC3(C)C(O)CC1C2(C)C (configuration not stated)
inactive: SK-MEL-2 melanoma 103% | EKVX NSCLC 87.8% | SN12C renal 103% | TK-10 renal 107% | ACHN renal 101% | CAKI-1 renal 99.2% | CCRF-CEM leukemia 91.5% | MOLT-4 leukemia 106% | SR leukemia 104% | RPMI-8226 leukemia 84.4% | OVCAR-8 ovarian 87.3% | OVCAR-5 ovarian 120% | OVCAR-4 ovarian 91.1% | SK-OV-3 ovarian 109% | IGROV1 ovarian 70% | OVCAR-3 ovarian 118% | NCI/ADR-RES ovarian 112%

COc1ccc(C2OC(c3cc(-c4cc5ccccc5o4)nn3-c3ccccc3)=NN2C(C)=O)cc1 (configuration not stated)
inactive: SK-MEL-2 melanoma 94.5% | EKVX NSCLC 94.5% | SN12C renal 93.2% | TK-10 renal 111% | ACHN renal 99.3% | CAKI-1 renal 100% | CCRF-CEM leukemia 95.5% | MOLT-4 leukemia 83% | SR leukemia 93.1% | RPMI-8226 leukemia 101% | OVCAR-8 ovarian 99.5% | OVCAR-5 ovarian 94% | OVCAR-4 ovarian 96.3% | SK-OV-3 ovarian 103% | IGROV1 ovarian 89.4% | OVCAR-3 ovarian 95.3% | NCI/ADR-RES ovarian 92.2%

Cc1cc(N(CCNc2ccnc3cc(Cl)ccc23)Cc2ccc3c(c2)OCO3)nc(N2CCCC2)n1
active: SK-MEL-2 melanoma -39.9% | UO-31 renal -56.2% | TK-10 renal -43.5% | ACHN renal -49.1% | A498 renal -2.25% | CCRF-CEM leukemia -0.451% | SR leukemia -46.7% | RPMI-8226 leukemia -27.3% | OVCAR-8 ovarian 7.4% | OVCAR-4 ovarian -44.9% | IGROV1 ovarian -14.4% | OVCAR-3 ovarian -30.7% | HS 578T breast 6.29%
inactive: EKVX NSCLC 35.8% | SN12C renal 27.9% | OVCAR-5 ovarian 20.6% | SK-OV-3 ovarian 40.9% | NCI/ADR-RES ovarian 31.1%

CC(=Nc1ccccc1)C1=C(O)C(Cc2ccc(O)cc2)NC1=O (configuration not stated)
active: A498 renal -25.6% | MOLT-4 leukemia -3.04% | SR leukemia -9.58% | OVCAR-8 ovarian -53.5% | OVCAR-3 ovarian -63.2% | HS 578T breast -27.2% | NCI/ADR-RES ovarian -13.4%
inactive: SK-MEL-2 melanoma 42.2% | EKVX NSCLC 20.4% | SN12C renal 43.5% | UO-31 renal 42.3% | TK-10 renal 68.2% | ACHN renal 33.2% | OVCAR-5 ovarian 32.1% | OVCAR-4 ovarian 36.6% | SK-OV-3 ovarian 23% | IGROV1 ovarian 17.8%

N#Cc1c(NC(=O)c2ccco2)[n+]([O-])c2cc(F)c(F)cc2[n+]1[O-]
active: SR leukemia 8.42%
inactive: SK-MEL-2 melanoma 97.2% | EKVX NSCLC 109% | SN12C renal 94.9% | TK-10 renal 80.2% | ACHN renal 97.8% | CAKI-1 renal 66.7% | CCRF-CEM leukemia 67.2% | MOLT-4 leukemia 75% | RPMI-8226 leukemia 17.8% | OVCAR-8 ovarian 38.9% | OVCAR-5 ovarian 119% | OVCAR-4 ovarian 89.7% | SK-OV-3 ovarian 99.4% | IGROV1 ovarian 29.6% | OVCAR-3 ovarian 102% | NCI/ADR-RES ovarian 112%

CSC1=C(N)C(=O)c2[nH]cc(CO)c2C1=N
active: SK-MEL-2 melanoma -52.3% | EKVX NSCLC -56.6% | SN12C renal -49% | UO-31 renal -96% | TK-10 renal -83.7% | ACHN renal 1.86% | A498 renal -89.6% | CCRF-CEM leukemia 3.16% | SR leukemia 6.06% | RPMI-8226 leukemia -32.9% | OVCAR-8 ovarian -62% | OVCAR-5 ovarian -76% | OVCAR-4 ovarian -95.7% | SK-OV-3 ovarian -94.4% | IGROV1 ovarian -62.5% | OVCAR-3 ovarian -74.8% | HS 578T breast 5% | NCI/ADR-RES ovarian -23%

O=C(Nc1cccc([N+](=O)[O-])c1)c1ccc(Cl)c(Cl)c1
inactive: EKVX NSCLC 66.4% | SN12C renal 67.9% | UO-31 renal 95.4% | TK-10 renal 49.9% | ACHN renal 49.8% | CAKI-1 renal 86.4% | A498 renal 79.9% | CCRF-CEM leukemia 82.7% | MOLT-4 leukemia 85.9% | SR leukemia 80.7% | RPMI-8226 leukemia 79.1% | OVCAR-8 ovarian 43.5% | OVCAR-5 ovarian 94.2% | OVCAR-4 ovarian 16.7% | SK-OV-3 ovarian 53.3% | IGROV1 ovarian 47% | OVCAR-3 ovarian 53.8% | HS 578T breast 70% | NCI/ADR-RES ovarian 79%
